Assay results published in PubChem BioAssay (NCATS).
Records with an inconclusive call do not appear. Entries that show only a call come without a potency. The source made the active and inactive calls. The call rests on the fitted dose curve; in most records, active means well fitted activation curve with a large enough effect; inconclusive means small, poorly fitted or top-dose-only effect; inactive means flat fitted curve, though single readings scatter.

Assay: Primary redox qHTS assay for identification of artifact compounds. (AID 1845223)
Details: Amplex Red/HRP redox cycling with DTT, fluorescence; series mostly up to 53.8 µM
Source text: PI: Alexander Tropsha Ph.D.
UNC Eshelman School of Pharmacy
University of North Carolina, Chapel Hill, North Carolina
Hits from high-throughput screening (HTS) of chemical libraries are often false positives due to their interference with the assay detection technology. In response to this problem, we generated the largest publicly available library of chemical liabilities and developed a free webtool to predict HTS artifacts, both of which are described herein. More specifically, we generated, curated, and integrated HTS datasets for thiol reactivity, redox activity, and luciferase (firefly and nano) activity. Using these curated datasets, we developed and validated several Quantitative Structure-Interference Relationship (QSIR) models to predict nuisance behavior. […] These models were employed for virtual profiling of the National Center for Advancing Translational Science's (NCATS) in-house library, and 256 compounds for each assay were selected for the experimental validation of nuisance behavior. The BA for these external predictions ranged from 58 to 78% for compounds within the applicability domains of the models. […] The models developed in this study, along with aggregation models previously developed by our group (SCAM Detective) were implemented in "Liability Predictor," an online tool which may be used as part of chemical library design or for triaging HTS hits. Both the models and the curated datasets are publicly available at https://liability.mml.unc.edu/.
SEQUENCE No. (e.g., 1, 2, 3, etc.); […] (e.g., Cells, Incubation, Reagent, etc.); VALUE; DESCRIPTION.
1; Reagent; 3 uL; Amplex Red and HRP mixture.
2; Compounds and control; 16 nL; Kalypsis pin tool (Wako USA) equipped with a 1536-well pin head. […]
6; Detection; Fluorescence, ViewLux microplate reader, 525 nm excitation, 598 nm emission.
NOTES (numbers refer to Sequence numbers above)
1. 3 uL of a mixture containing Amplex Red (25 uM final concentration) and horseradish peroxidase (HRP; 250 mU/mL final concentration) in assay buffer (HBSS) was dispensed into all wells of a 1536-well assay plate (solid-bottom black plate; Greiner Bio One, Monroe, NC).
2. A Wako Pin-tool (Wako Automation, Richmond, VA) was used to transfer 16 nL of compounds (consisting of 7-plates in qHTS format, final concentration range 18.3 nM to 114 uM) or control DA3003 (final concentration range 1.22 nM to 40 uM).
3. 15 min. incubation at room temperature protected from light.
4. 1 uL of DTT (prepared fresh; final concentration 250 uM) was dispensed for a final assay volume of 4 uL.
5. Plates were centrifuged (121xg, 15 seconds) and incubated for 30 minutes at room temperature protected from light.
6. Samples were read for fluorescence (Ex/Em = 525(20)/598(25) nm) on a ViewLux CCD imager (PerkinElmer). Data were normalized to DMSO (0% activity) and DA3003 (10 uM final concentration; 100% activity) and the resulting percent inhibition data were fitted to a 4-parameter Hill equation using NCATS in-house software.

Row | Compound | Potency
1 | O=C(c1ccc(Nc2nccc(-c3cc4ccccc4s3)n2)cc1)N1CCC(N2CCCC2)CC1 | inactive
2 | NC(=O)c1c(OCc2c(F)cc(Br)cc2F)nsc1NC(=O)NCCCCN1CCCC1 | inactive
3 | O=C(O)CCCc1c[nH]c2ccccc12 | inactive
4 | Cc1cc(Nc2cc(CN3CCOCC3)c3nc(C)c(Cc4ccc(Cl)cc4F)n3n2)n[nH]1 | inactive
5 | COc1ccc2c(OCc3nnc4ccc(-c5ccccc5)nn34)ccnc2c1 | inactive
6 | CCCn1c(=O)c2[nH]c(-c3cnn(Cc4cccc(C(F)(F)F)c4)c3)nc2n(CC)c1=O | inactive
7 | c1nc2nc(Nc3ccc(N4CCOCC4)cc3)nc(NC3CCCCC3)c2[nH]1 | inactive
8 | CS(=O)(=O)c1ccc(-c2cnc(N)c(C(=O)Nc3ccccc3)n2)cc1 | inactive
9 | NCC(=O)Nc1ccc(-n2nc(C(F)(F)F)cc2-c2ccc3c(ccc4ccccc43)c2)cc1 | inactive
10 | Nc1ccccc1NC(=O)c1ccc(CNC(=O)OCc2cccnc2)cc1 | inactive
11 | COc1ccc2c(c1)CC[C@@H](CN(C)CC(=O)O)[C@H]2c1ccccc1 | inactive
12 | Nc1ncnc2c1c(-c1cnc3[nH]ccc3c1)nn2C1CCCC1 | inactive
13 | CC1(C)CCC(c2ccc(Cl)cc2)=C(CN2CCN(c3ccc(C(=O)NS(=O)(=O)c4ccc(N[C@H](CCN5CCOCC5)CSc5ccccc5)c(S(=O)(=O)C(F)(F)F)c4)cc3)CC2)C1 | inactive
14 | Cc1cn(-c2cc(NC(=O)c3ccc(C)c(Nc4nccc(-c5cccnc5)n4)c3)cc(C(F)(F)F)c2)cn1 | inactive
15 | Cc1cn2c(-c3cn[nH]c3)cnc2c(Nc2ccc(C(=O)N3CCNCC3)cc2F)n1 | inactive
16 | COc1cc2c(Oc3ccc(NC(=O)C4(C(=O)Nc5ccc(F)cc5)CC4)cc3F)ccnc2cc1OCCCN1CCOCC1 | inactive
17 | C=CC(=O)Nc1cccc(Oc2nc(Nc3ccc(N4CCN(C)CC4)cc3)ncc2Cl)c1 | inactive
18 | C=CCn1c(=O)c2cnc(Nc3ccc(N4CCN(C)CC4)cc3)nc2n1-c1cccc(C(C)(C)O)n1 | inactive
19 | CN(C1CCc2c(c3ccccc3n2CC(=O)O)C1)S(=O)(=O)c1ccc(F)cc1 (stereo not given) | inactive
20 | CCOC(=O)C1=C(C)NC2=C(C(=O)CC(C)(C)C2)C1c1ccc(-c2ccccc2)cc1 (stereo not given) | inactive

Row | Compound | Potency
21 | COc1ccc(OC)c(-c2nnc3ccc(-c4ccc(OC)c(O[C@@H]5CCOC5)c4)nn23)c1 | inactive
22 | CC(C)(C)c1cc(NC(=O)Nc2ccc(-c3cn4c(n3)sc3cc(OCCN5CCOCC5)ccc34)cc2)no1 | inactive
23 | CNC(=O)c1ccc(N2C(=S)N(c3cnc(C#N)c(C(F)(F)F)c3)C(=O)C23CCC3)cc1F | inactive
24 | NC(=O)Nc1cc(-c2cccc(F)c2)sc1C(=O)N[C@H]1CCCNC1 | inactive
25 | CCOc1ccccc1OCCNC(C)Cc1ccc(OC)c(S(N)(=O)=O)c1 (stereo not given) | inactive
26 | OCCCNc1cc(-c2ccnc(Nc3cccc(Cl)c3)n2)ccn1 | inactive
27 | COc1cc(-c2nn(C3CCC(N4CCN(C(C)=O)CC4)CC3)c3ncnc(N)c23)ccc1NC(=O)c1cc2ccccc2n1C (stereo not given) | inactive
28 | C[C@]12CC[C@H](O)CC1=CCC1C2CC[C@]2(C)C(n3cnc4ccccc43)=CCC12 (stereo not given in full) | inactive
29 | CNC(=O)c1ccc(-c2cnc3ncc(Cc4ccc5ncccc5c4)n3n2)cc1F | inactive
30 | COc1cc2c(Nc3ccc(NC(=O)c4ccccc4)cc3)ncnc2cc1OCCCN1CCOCC1 | inactive
31 | CCn1nnc2c(N3CCOCC3)nc(-c3ccc(NC(=O)Nc4ccc(C(=O)N5CCN(C)CC5)cc4)cc3)nc21 | inactive
32 | CC[C@@]1(O)C(=O)OCc2c1cc1n(c2=O)Cc2cc3cc(O)ccc3nc2-1 | inactive
33 | O=C(O)c1ccc2c(c1)nc(Nc1cccc(Cl)c1)c1ccncc12 | inactive
34 | Cc1ccc(NC(=O)C2(c3ccc4c(c3)OC(F)(F)O4)CC2)nc1-c1cccc(C(=O)O)c1 | inactive
35 | CCCCOc1c(C(=O)c2c(F)cc(C)cc2F)cnc2n[nH]cc12 | inactive
36 | COc1ccc(F)c(F)c1C(=O)c1cnc(NC2CCN(S(C)(=O)=O)CC2)nc1N | inactive
37 | Cn1c(=O)n(-c2ccc(C(C)(C)C#N)cc2)c2c3cc(-c4cnc5ccccc5c4)ccc3ncc21 | inactive
38 | CCc1cc2c(cc1N1CCC(N3CCOCC3)CC1)C(C)(C)c1[nH]c3cc(C#N)ccc3c1C2=O | inactive
39 | CC(C)(O)c1cc2nc(-c3cnc(N)nc3)nc(N3CCOCC3)c2s1 | inactive
40 | CN1CCC(CNc2ccc3ncc(-c4cccc(OC(F)(F)F)c4)n3n2)CC1 | inactive
